The supplement of paper PMC9844399
Structures can show the parent of a compound that is named as a salt.

Tested on: HeLa
Assay: nuclear count per well, robust Z-score vs DMSO; higher = more cells (less toxicity)
Settings: 10 µM; 6 h
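Wherever MALAT1 nuclear FISH intensity, robust Z-score vs DMSO is given: High-content confocal imaging of branched-DNA amplified FISH in 384-well plates, Hoechst-defined nuclei, score is well value minus plate DMSO median over DMSO robust SD, four wells per compound.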
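Wherever nuclear count per well, robust Z-score vs DMSO is given: Hoechst-stained nuclei counted by automated confocal imaging of four fields per well in 384-well plates, with the robust Z-score based on the per-plate DMSO median and robust SD.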

SMILES	nuclear count per well
Nc1nc(=O)[nH]cc1F [Flucytosine]	0.644
Nc1nc(Cl)nc2c1ncn2[C@H]1C[C@H](O)[C@@H](CO)O1 [Cladribine]	-0.899
O=C(O)c1cn(C2CC2)c2cc(N3CCNCC3)c(F)cc2c1=O [Ciprofloxacin]	-0.537
CC(=O)N(O)CCCCCNC(=O)CCC(=O)N(O)CCCCCNC(=O)CCC(=O)N(O)CCCCCN [Deferoxamine mesylate salt]	2.01
OCCOCCN1CCN(C(c2ccccc2)c2ccc(Cl)cc2)CC1 (stereo not given) [Hydroxyzine Dihydrochloride]	0.351
CC1=C(/C=C/C(C)=C/C=C/C(C)=C\C(=O)O)C(C)(C)CCC1 [13-cis retinoic acid]	0.404
Nc1ccn([C@@H]2CS[C@H](CO)O2)c(=O)n1 [Lamivudine]	0.0223
CC1(COc2ccc(CC3SC(=O)NC3=O)cc2)CCCCC1 (stereo not given) [Ciglitazone]	1.14
CC(=O)C1=C(O)C=C2Oc3c(C(C)=O)c(O)c(C)c(O)c3[C@@]2(C)C1=O [(+)Usnic acid]	-0.287
C[C@H](CCC(=O)NCCS(=O)(=O)O)[C@H]1CC[C@H]2[C@@H]3[C@@H](O)C[C@@H]4C[C@H](O)CC[C@]4(C)[C@H]3CC[C@]12C [Tauroursodeoxy cholic acid dihydrate]	0.21
CCc1cc(C(N)=S)ccn1 [Ethionamide]	-0.24
Nc1ccn([C@H]2CC[C@@H](CO)O2)c(=O)n1 [Zalcitabine (2',3'-Dideoxycytidine)]	-0.538
CCCC(CCC)C(=O)O [Valproic Acid]	-0.0612
Nc1nc(/C(=C/CC(=O)O)C(=O)N[C@@H]2C(=O)N3C(C(=O)O)=CCS[C@H]23)cs1 [Ceftibuten]	0.975
C=C1C(=O)O[C@H]2[C@H]1CC/C(C)=C/CC[C@@]1(C)O[C@@H]21 [Parthenolide]	-3.34
CC1=Nc2ccc(Cl)cc2S(=O)(=O)N1 [Diazoxide]	0.862
O=C(NOCC1CC1)c1ccc(F)c(F)c1Nc1ccc(I)cc1Cl	-0.208
O=C1CN(/N=C/c2ccc(-c3ccc([N+](=O)[O-])cc3)o2)C(=O)N1 [Dantrolene sodium salt]	0.134
CC(C)(O/N=C(\C(=O)N[C@@H]1C(=O)N2C(C(=O)[O-])=C(C[n+]3ccccc3)CS[C@H]12)c1csc(N)n1)C(=O)O [Ceftazidime]	0.671
CC1=NN(c2ccccc2)C(=O)C1	0.294
NC(=S)c1ccccc1 [Thiobenzamide]	-0.0414
O=C(O)CCCc1ccccc1 [Sodium Phenylbutyrate]	-0.0236
CS(=O)(=O)Nc1ccc([N+](=O)[O-])cc1OC1CCCCC1	-0.516
CC(=O)OCOC(c1ccc2ccccc2c1)P(=O)(OCOC(C)=O)OCOC(C)=O (stereo not given)	-4.1
N[C@H]1C(O)O[C@H](CO)[C@@H](O)[C@@H]1O (stereo not given in full) [Glucosamine HCl]	1.11

Tested on: HeLa
Assay: MALAT1 nuclear FISH intensity, robust Z-score vs DMSO; higher = more nuclear MALAT1 lncRNA, active = -3 or less
Settings: 10 µM; 6 h

SMILES	MALAT1 nuclear FISH intensity
CCN(CC)C(=O)N1CCN(C)CC1 [Diethylcarbamazine citrate]	0.786 (inactive)
Nc1ncn([C@@H]2O[C@H](CO)[C@@H](O)[C@H]2O)c(=O)n1 [Azacytidine]	1.11 (inactive)
CC(C)NCC(O)c1ccc(NS(C)(=O)=O)cc1 (stereo not given)	-1.02 (inactive)
C1CCC(C(CC2CCCCN2)C2CCCCC2)CC1 (stereo not given) [Perhexiline maleate salt]	-3.64 (active)
CCCCC[C@H](O)C/C=C1/C(=O)C=C[C@@H]1C/C=C\CCCC(=O)O [D12-Prostaglandin J2]	0.963 (inactive)
O=P(O)(O)C(O)(Cn1ccnc1)P(=O)(O)O [Zoledronic acid]	-0.895 (inactive)
C=CCNC1=C2C[C@@H](C)C[C@H](OC)[C@H](O)[C@@H](C)/C=C(\C)[C@H](OC(N)=O)[C@@H](OC)/C=C\C=C(/C)C(=O)NC(=CC1=O)C2=O [17-Allylamino-geldanamycin]	1.39 (inactive)
CC(=O)CC(c1ccccc1)c1c(O)c2ccccc2oc1=O (stereo not given) [Warfarin]	-1.11 (inactive)
Oc1cc2c(cc1O)CN(C(=S)NCCc1ccc(Cl)cc1)CCC2 [Capsazepine]	0.801 (inactive)
CCOC(=O)C(C)(C)Oc1ccc(Cl)cc1 [Clofibrate]	0.229 (inactive)
C#C[C@]1(O)CC[C@H]2[C@@H]3CCC4=CCCC[C@@H]4[C@H]3C(=C)C[C@@]21CC [Desogestrel]	-0.0225 (inactive)
NNc1nncc2ccccc12	-0.795 (inactive)
N#CC(C#N)=C(N)/C(C#N)=C/c1ccc(O)cc1	-0.368 (inactive)
Cc1cccc(Nc2nc(-c3ccncc3)cs2)c1	-0.461 (inactive)
CC(=O)N[C@@H](CC(C)C)C(=O)N[C@@H](CC(C)C)C(=O)N[C@H](C=O)CCCNC(=N)N [Leupeptin]	-1.26 (inactive)
Nc1nc(=O)[nH]cc1F [Flucytosine]	-0.522 (inactive)
Nc1nc(Cl)nc2c1ncn2[C@H]1C[C@H](O)[C@@H](CO)O1 [Cladribine]	0.999 (inactive)
O=C(O)c1cn(C2CC2)c2cc(N3CCNCC3)c(F)cc2c1=O [Ciprofloxacin]	0.579 (inactive)
CC(=O)N(O)CCCCCNC(=O)CCC(=O)N(O)CCCCCNC(=O)CCC(=O)N(O)CCCCCN [Deferoxamine mesylate salt]	-1.05 (inactive)
OCCOCCN1CCN(C(c2ccccc2)c2ccc(Cl)cc2)CC1 (stereo not given) [Hydroxyzine Dihydrochloride]	1.11 (inactive)

SMILES	MALAT1 nuclear FISH intensity
CC1=C(/C=C/C(C)=C/C=C/C(C)=C\C(=O)O)C(C)(C)CCC1 [13-cis retinoic acid]	-0.46 (inactive)
Nc1ccn([C@@H]2CS[C@H](CO)O2)c(=O)n1 [Lamivudine]	-0.384 (inactive)
CC1(COc2ccc(CC3SC(=O)NC3=O)cc2)CCCCC1 (stereo not given) [Ciglitazone]	0.154 (inactive)
CC(=O)C1=C(O)C=C2Oc3c(C(C)=O)c(O)c(C)c(O)c3[C@@]2(C)C1=O [(+)Usnic acid]	0.525 (inactive)
C[C@H](CCC(=O)NCCS(=O)(=O)O)[C@H]1CC[C@H]2[C@@H]3[C@@H](O)C[C@@H]4C[C@H](O)CC[C@]4(C)[C@H]3CC[C@]12C [Tauroursodeoxy cholic acid dihydrate]	0.574 (inactive)
CCc1cc(C(N)=S)ccn1 [Ethionamide]	-0.403 (inactive)
Nc1ccn([C@H]2CC[C@@H](CO)O2)c(=O)n1 [Zalcitabine (2',3'-Dideoxycytidine)]	0.465 (inactive)
CCCC(CCC)C(=O)O [Valproic Acid]	-0.016 (inactive)
Nc1nc(/C(=C/CC(=O)O)C(=O)N[C@@H]2C(=O)N3C(C(=O)O)=CCS[C@H]23)cs1 [Ceftibuten]	2.01 (inactive)
C=C1C(=O)O[C@H]2[C@H]1CC/C(C)=C/CC[C@@]1(C)O[C@@H]21 [Parthenolide]	10.2 (inactive)
CC1=Nc2ccc(Cl)cc2S(=O)(=O)N1 [Diazoxide]	0.0694 (inactive)
O=C(NOCC1CC1)c1ccc(F)c(F)c1Nc1ccc(I)cc1Cl	-0.161 (inactive)
O=C1CN(/N=C/c2ccc(-c3ccc([N+](=O)[O-])cc3)o2)C(=O)N1 [Dantrolene sodium salt]	-0.32 (inactive)
CC(C)(O/N=C(\C(=O)N[C@@H]1C(=O)N2C(C(=O)[O-])=C(C[n+]3ccccc3)CS[C@H]12)c1csc(N)n1)C(=O)O [Ceftazidime]	-0.344 (inactive)
CC1=NN(c2ccccc2)C(=O)C1	-1.67 (inactive)
NC(=S)c1ccccc1 [Thiobenzamide]	-1.8 (inactive)
O=C(O)CCCc1ccccc1 [Sodium Phenylbutyrate]	1.1 (inactive)
CS(=O)(=O)Nc1ccc([N+](=O)[O-])cc1OC1CCCCC1	1.16 (inactive)
CC(=O)OCOC(c1ccc2ccccc2c1)P(=O)(OCOC(C)=O)OCOC(C)=O (stereo not given)	-0.659 (inactive)
N[C@H]1C(O)O[C@H](CO)[C@@H](O)[C@@H]1O (stereo not given in full) [Glucosamine HCl]	-0.415 (inactive)
